# Results as given in PubChem BioAssay.
# Calls of active or inactive are those of the source.
# Experiment: PSAC antagonists in infected red cells, primary screen, cell-based, P. falciparum Indochina, OD700, 1 h (AID 1154)
# Details: P. falciparum Indochina infected RBC osmotic lysis, higher = more signal, called active from +8 up or from −8 down
row,Compound,z-score
1,CN1C(=O)[C@]2(CCC(=O)OC(C)(C)C)N=C(c3ccc(OCCCO)cc3)O[C@@H]2c2ccccc21,33.2 (active)
2,CC(c1ccccc1)C(O)C1C=CC2C(=O)N(c3ccccc3)C(=O)C2N1Nc1ccc(C#N)cc1 (configuration not stated),14 (active)
3,COCCOC(=O)N1C(=O)[C@@]2(c3cc(C#CCCO)ccc31)[C@H](C(=O)N1CCN(c3ncccn3)CC1)[C@H]1C(=O)O[C@H](c3ccccc3)[C@H](c3ccccc3)N1[C@@H]2c1ccc(O)cc1,1.78 (inactive)
4,C#CCN(C/C=C/c1ccccc1)[C@H](CO[Si](C)(C)C(C)(C)C)c1ccccc1,0.829 (inactive)
5,NCCCC[C@@H]1NC(=O)[C@H]2C[C@@H](C(=O)O)[C@@H](c3cccc(OCCO)c3)N2C1=O,-1.87 (inactive)
6,[N-]=[N+]=NCc1ccccc1C[C@]1(C(=O)N2CCCCC2)N=C(c2ccc(OCCCO)cc2)O[C@H]1c1ccccc1,20.4 (active)
7,CCCCC(=C=CC[C@H](O)c1ccc(OCCO)cc1)C[C@H](O)c1ccccn1,15.4 (active)
8,CN(C)C(=O)[C@@]1(CCS(=O)(=O)c2ccccc2)N=C(c2ccc(OCCCO)cc2)O[C@H]1c1ccccc1N=[N+]=[N-],28.1 (active)
9,[N-]=[N+]=NCc1ccccc1[C@@H]1OC(c2ccc(OCCCO)cc2)=N[C@]1(Cc1ccccc1)C(=O)NCc1ccccc1,18.4 (active)
10,O=C(NCCO)C1=C[C@H](Oc2ccccc2I)[C@@H](O)[C@H](NCc2ccc(F)cc2)C1,5.38 (inactive)
11,COc1ccc([Si](C)(C)[C@@H]2[C@@H](CC(=O)N(CCO)Cc3ccccc3)O[C@]3(C(=O)N(Cc4ccc(N5CCC5=O)cc4)c4ccccc43)[C@H]2C)cc1,6.38 (inactive)
12,O=C1NC(=O)C2C1C=CC(C(O)c1cccc(O)c1)N2Nc1ccc(Cl)cc1Cl (configuration not stated),4.82 (inactive)
13,CC(C)C[C@@H]1NC(=O)C([C@@H](C)OCc2ccccc2)NC(=O)[C@@]23C(=O)N[C@@H](Cc4ccccc4)C2[C@H](C)[C@@]2(C)O[C@H]2C3/C=C/CC/C=C/CNC1=O (some centres not stated),1.35 (inactive)
14,COc1ccc([Si](C)(C)[C@H]2[C@H](CCO)O[C@@]3(C(=O)N(Cc4ccc(N5CCOC5=O)cc4)c4ccccc43)[C@@H]2C)cc1,34.9 (active)
15,COc1ccc(CCNC(=O)[C@@]2(Sc3ccc(C)cc3)CC(=O)N(Cc3cc(C(F)(F)F)cc(C(F)(F)F)c3)[C@@H]2c2ccc(CO)cc2)cc1,1.54 (inactive)
16,CCCCC(O)C1C=CC2C(=O)NC(=O)C2N1Nc1ccc(Cl)cc1Cl (configuration not stated),2.42 (inactive)
17,CO[C@H]1O[C@H](CO)[C@@H](OC(=O)Nc2ccc3c(c2)OCO3)[C@@H]2OC(=O)[C@@H](Cc3ccccc3)C/C=C/C[C@H](Cc3ccccc3)C(=O)O[C@@H]12,2.93 (inactive)
18,CN(C)C(=O)[C@]1(Cc2ccccc2CN=[N+]=[N-])N=C(c2ccc(OCCCO)cc2)O[C@@H]1c1ccccc1N=[N+]=[N-],33.2 (active)
19,O=C1OCCC=C[C@H]2OC34C=CCN(CCN5CCOCC5)C(=O)[C@H]3N(CCCO)C(=O)[C@@H]4C12 (some centres not stated),0.377 (inactive)
20,C=CCNC(=O)[C@@H]1[C@H]2C(=O)O[C@H](c3ccccc3)[C@H](c3ccccc3)N2[C@H](c2ccccc2OCCO)[C@@]12C(=O)N(C(=O)OCCOC)c1ccc(C#CCCO)cc12,2.62 (inactive)
21,C=CCC(OC(C)=O)[C@@H]1[C@@H](N(Cc2cccc3ccccc23)C(=O)c2cccc3ccccc23)c2cc(OCCCO)ccc2N1C(=O)Cc1ccc2ccccc2c1 (some centres not stated),0.704 (inactive)
22,C=C(COC)/C(=C/C[C@@H](OC(C)=O)c1ccccc1OCCO)c1cc(C(=O)OC)ccc1OC,17.2 (active)
23,COCC(=C=CC[C@@H](O)c1cccc(OCCO)c1)C[C@@H](O)COCc1ccccc1,8.33 (active)
24,CCCCC=C[C@@H](NC(=O)c1ccc(C(F)(F)F)cc1)c1ccccc1,5.47 (inactive)
25,COC(=O)[C@]1(CO)N=C(c2ccc(OCCCO)cc2)O[C@@H]1c1ccccc1CN=[N+]=[N-],7.47 (inactive)
26,COC(=O)[C@@]1(Cc2ccc(OC)cc2)[C@H]2c3cc(C(=O)N4CCCC4)n(CCc4ccc(OC)c(Br)c4)c3C[C@H]2CN1C(=O)c1ccccc1,2.64 (inactive)
27,COCCOC(=O)N1C(=O)[C@@]2(c3cc(C#CCC(C(=O)OC)C(=O)OC)ccc31)[C@H](C(=O)N1CCc3cc(OC)c(OC)cc3C1)[C@H]1C(=O)O[C@H](c3ccccc3)[C@H](c3ccccc3)N1[C@@H]2c1ccc(O)cc1,0.577 (inactive)
